# The panel holds about 83,000 compounds, 20% with a hit somewhere; the sample as a whole holds those more often.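 Activity criterion: percent growth below 10, measured after cells in 96-well plates were exposed to a single compound concentration for 48 hours.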 A number with no mark means an inactive call. Calls of active or inactive are those of the source.
# Experiments:
# Assay in all cases: NCI-60 one-dose screen, 48 h (100 = growth as untreated, 0 = no growth, -100 = all killed)
# Details in all cases: 10 µM
# OVCAR-8 ovarian = tested on: OVCAR-8 ovarian
# OVCAR-5 ovarian = tested on: OVCAR-5 ovarian
# OVCAR-4 ovarian = tested on: OVCAR-4 ovarian
# SK-OV-3 ovarian = tested on: SK-OV-3 ovarian
# IGROV1 ovarian = tested on: IGROV1 ovarian
# OVCAR-3 ovarian = tested on: OVCAR-3 ovarian
# HS 578T breast = tested on: HS 578T breast
# NCI/ADR-RES ovarian = tested on: NCI/ADR-RES ovarian
# T-47D breast = tested on: T-47D breast
# MDA-MB-435 melanoma = tested on: MDA-MB-435 melanoma
# SW-620 colon = tested on: SW-620 colon
# MCF7 breast = tested on: MCF7 breast
# HCT-116 colon = tested on: HCT-116 colon
# KM12 colon = tested on: KM12 colon
# BT-549 breast = tested on: BT-549 breast
# HCC-2998 colon = tested on: HCC-2998 colon
SMILES,growth (OVCAR-8 ovarian),growth (OVCAR-5 ovarian),growth (OVCAR-4 ovarian),growth (SK-OV-3 ovarian),growth (IGROV1 ovarian),growth (OVCAR-3 ovarian),growth (HS 578T breast),growth (NCI/ADR-RES ovarian),growth (T-47D breast),growth (MDA-MB-435 melanoma),growth (SW-620 colon),growth (MCF7 breast),growth (HCT-116 colon),growth (KM12 colon),growth (BT-549 breast),growth (HCC-2998 colon)
N#Cc1cc(-c2cc3ccccc3o2)oc1N,4.89% (active),20.9%,20.5%,17.3%,7.67% (active),-7.74% (active),-37.9% (active),11.1%,27.9%,5.63% (active),12%,22.9%,8.05% (active),0.443% (active),–,–
CN(CCc1ccccn1)c1ccccc1,102%,94%,98.5%,112%,103%,131%,107%,105%,97.4%,120%,111%,95.9%,101%,104%,104%,103%
CCN1CCC2(CC1)OC(c1ccccc1)C(c1ccccc1)O2 (stereo not given),106%,95.4%,110%,121%,144%,114%,115%,107%,103%,114%,102%,99.6%,95.1%,115%,110%,113%
CO/N=C(/C(=O)NC1C(=O)N2C(C(=O)O)=C(COC(N)=O)CSC12)c1ccco1 (stereo not given),108%,108%,106%,114%,109%,122%,116%,110%,101%,104%,110%,94.2%,104%,113%,108%,104%
COc1ccc2c(c1)-c1c(c3cc(OC)ccc3n(CCN(C)C)c1=O)C2=O,4.46% (active),46.3%,-28.3% (active),28.7%,-25.6% (active),6.8% (active),25.7%,–,63.8%,21.8%,-8.7% (active),-0.273% (active),-21.2% (active),–,64.2%,34.9%
COc1ccc(-n2c(SCc3cc(OC)c(OC)c(OC)c3)nc3ccc(C)cc3c2=O)cc1,84.2%,80.6%,67.2%,73.8%,62%,59.9%,77.7%,45.8%,67.8%,-4.51% (active),49.3%,24.8%,35%,35.4%,71.5%,75.7%
COc1cc2c(cc1OCCCN1CCN(c3ncnc4ccccc34)CC1)N=CC1CCCN1C2=O (stereo not given),-54.7% (active),17.7%,4.86% (active),19.8%,-28.9% (active),-35.2% (active),-57.6% (active),15.9%,25%,-67.8% (active),-24% (active),-17.4% (active),11.7%,-24.8% (active),–,–
c1ccc(CO[C@H]2CO[C@H]3[C@@H]2OC[C@H]3OCc2ccccc2)cc1,107%,99.6%,111%,96%,92.3%,111%,109%,106%,93.7%,115%,107%,101%,105%,103%,104%,98%
COc1cc2c(cc1OCCCCCCN1CCN(CC(=O)Nc3ccc(Cl)cc3C(=O)c3ccccc3Cl)CC1)N=CC1CCCN1C2=O (stereo not given),-81.7% (active),-74.4% (active),-88.9% (active),-90.2% (active),-79% (active),-91.9% (active),-83.5% (active),-60.8% (active),-57.8% (active),-81.2% (active),-83.6% (active),-7.24% (active),-42.3% (active),-75.9% (active),–,–
COc1cccc(Cn2c(-c3nonc3N)nc3ccccc32)c1,21.4%,37.5%,32.2%,6.27% (active),28.1%,-54% (active),3.15% (active),14.4%,55.1%,-73.9% (active),–,15.5%,18.3%,–,47.9%,23.7%
Nc1c(C(=O)Nc2ccccc2)sc2nc3c(cc12)CCCC3,33.6%,62%,49.9%,24.7%,30.5%,-13.7% (active),36.8%,20.4%,47.3%,-30.6% (active),34.4%,15.6%,25.5%,31.1%,66.6%,24.5%
c1ccc([I+]c2ccccc2)cc1,39.2%,85.2%,66%,68.7%,45.6%,62.7%,116%,91.5%,76.8%,68.9%,40.8%,64%,31%,41.9%,65.5%,–
Clc1ccc(/C=C2\CCCC3=C2N=C2SC=NN2C3c2ccc(Cl)cc2)cc1 (stereo not given),91.4%,107%,92.1%,109%,104%,112%,96.6%,102%,88.2%,76.7%,94.1%,23.7%,5.7% (active),83.9%,117%,77.2%
COc1ccccc1CNCCN1C(=O)c2ccc3c4c(ccc(c24)C1=O)C(=O)N(CCNCc1ccccc1OC)C3=O,-77.7% (active),-52.6% (active),-99.7% (active),-79.6% (active),-72.5% (active),-78.5% (active),–,-62.6% (active),-65.8% (active),-80.2% (active),–,-69.2% (active),-92.6% (active),-96.6% (active),-94% (active),–
COc1ccc(OC)c(/C=C/c2nnc(Nc3ccc(Cl)cc3)o2)c1,66.7%,103%,-16% (active),32.9%,80.6%,32.1%,6.91% (active),–,-4.56% (active),69.8%,66.7%,74.5%,21.9%,86.5%,97.4%,55.4%
CN(C)c1ccc(-c2cc(-c3cccc(NS(C)(=O)=O)c3)nc(N)c2C#N)cc1,30%,52%,45.7%,15.1%,80.4%,-48.2% (active),15.3%,–,80.4%,-25.9% (active),24.3%,16.1%,5.65% (active),-14.3% (active),30.8%,-41.9% (active)
Cc1cs/c(=N\NC(=O)c2cc(-c3cc4ccccc4o3)nn2-c2ccccc2)n1-c1ccccc1,90.8%,107%,82.1%,91.2%,–,67%,49.7%,87.1%,69.6%,102%,93.4%,73.4%,83%,98.6%,–,–
O=C1C(=O)c2ccccc2C(O)=C1CCCc1ccc(C2CCCCCC2)cc1,46.8%,82.6%,20.9%,48.8%,21%,51.5%,115%,–,29%,33.9%,–,25.5%,24.6%,37.8%,58.2%,8.94% (active)
Cc1nc2ccc(CN(C)c3ccc(C(=O)N[C@@H](CCC(=O)O)C(=O)O)s3)cc2c(=O)[nH]1,–,67.6%,–,55.3%,71.8%,57.3%,73.2%,43.8%,55.4%,61.6%,71.4%,23.3%,40%,73.4%,57.4%,28.5%
O=c1[nH]c(-c2ccc(Cl)cc2)nc2sc3c(c12)CCCC3,68%,103%,86.2%,92%,82.1%,101%,104%,–,64.4%,93.2%,58.8%,36%,60.9%,97.6%,92.3%,109%
CC(C)=NNc1ncnc2c1ncn2C1OC(CO)C(O)C1O (stereo not given),25.7%,49.2%,26.4%,4.34% (active),64.5%,3.84% (active),-2.14% (active),–,19.2%,18%,9.33% (active),12.2%,1.45% (active),2.36% (active),43%,-10.2% (active)
O=C1CC[C@@H]2CCCC[C@@H]2C1,109%,101%,–,99.4%,105%,132%,110%,110%,93.5%,103%,108%,97.2%,104%,112%,136%,112%
COc1cc2nc(Nc3cccc(NC(C)=O)c3)nc(N)c2cc1OC,99%,117%,107%,118%,–,111%,95.7%,149%,90.1%,123%,95.9%,99.5%,95.9%,89.5%,118%,113%
CCCCCCNC(=O)Oc1ccc(/C(=C(/CC)Cc2ccccc2)c2ccc(OCCN3CCCCC3)cc2)cc1,81.6%,94%,69.9%,86.3%,91.1%,87.8%,83.5%,–,51.3%,89%,79.1%,28.8%,62.8%,–,97.4%,87.3%
COc1cccc(-c2cc(-c3cccc(NS(C)(=O)=O)c3)nc(N)c2C#N)c1O,42.4%,84.1%,52.8%,27.2%,91.2%,-16% (active),52.8%,–,52%,-20.8% (active),37.4%,19.1%,24.7%,23.1%,58.1%,-25.3% (active)
